# Activity calls are given as the source filed them.
# Tests used:
# [1] = compound effects on lung adenocarcinoma cell viability – A549, calcein-AM fluorescence, 48 h, basal, profiling panel (AID 1162); details: higher = more signal
# [2] = compound effects on differentiated 3T3-L1 adipocyte viability – cell-based, 3T3-L1 adipocytes, calcein-AM fluorescence, 48 h, basal, profiling panel (AID 1163); details: 3T3-L1 adipocytes viability, higher = more signal
# [3] = compound effects on hepatocellular carcinoma cell viability – HepG2, calcein-AM fluorescence, 48 h, basal, profiling panel (AID 1164); details: higher = more signal
# [4] = compound effects on multiple myeloma cell viability – MM1S, calcein-AM fluorescence, 48 h, basal, profiling panel (AID 1165); details: higher = more signal;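 note: viability of MM1S multiple myeloma cells under basal unstimulated conditions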
# [5] = calcein-AM signal in unstimulated myeloma cells – cell-based, calcein-AM fluorescence, 48 h, PK04 Diversity Set, profiling panel (AID 1166); details: RPMI8226 myeloma viability, higher = more signal;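 note: cells grown under basal conditions without added stimulus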
# [6] = JC-1 mitochondrial signal, unstimulated HepG2 cells – cell-based, JC-1 fluorescence, 24 h, 100 nL compound, profiling panel (AID 1167); details: HepG2 mitochondrial potential, higher = more signal
# [7] = JC-1 mitochondrial signal, unstimulated adipocytes – cell-based, JC-1 fluorescence, 3T3-L1 adipocytes, 24 h, 100 nL compound, profiling panel (AID 1168); details: JC-1 mitochondrial fluorescence, higher = more signal, called active from +8 up or from −8 down
# [8] = JC-1 mitochondrial signal, unstimulated myeloma cells – cell-based, JC-1 fluorescence, RPMI8226, 24 h, 100 nL compound, profiling panel (AID 1169); details: JC-1 mitochondrial potential fluorescence, higher = more signal
# [9] = JC-1 mitochondrial signal, unstimulated MM1S myeloma – cell-based, JC-1 fluorescence, 24 h, 100 nL compound, profiling panel (AID 1170); details: MM1S mitochondrial potential, higher = more signal
# [10] = resazurin metabolic signal in A549 cells – cell-based, resazurin fluorescence, 24 h, PK04 Diversity Set, profiling panel (AID 1171); details: A549 viability, higher = more signal, called active from +8 up or from −8 down
# Note: test concentration not given here.
SMILES,z-score [1],z-score [2],z-score [3],z-score [4],z-score [5],z-score [6],z-score [7],z-score [8],z-score [9],z-score [10]
C[C@H]1COC(=O)[C@@H]2CCCN2C(=O)[C@@H](C)COC(=O)[C@@H]2CCCN2C1=O,0.507,0.442,-0.178,0.323,-0.0243,0.799,0.085 (inactive),-0.108,0.0551,1.5 (inactive)
C[C@H]1NC(=O)[C@@H](C)NC(=O)[C@@]23C(=O)N[C@@H](Cc4ccccc4)C2[C@H](C)[C@@]2(C)O[C@H]2C3/C=C/C/C=C\CNC1=O (stereo not given in full),0.0575,0.43,0.205,-0.0933,-0.0009,1.24,0.408 (inactive),-0.266,1.66,0.381 (inactive)
CCCNC(=O)[C@@H]1c2ccccc2C(=O)N(Cc2cc(F)cc(C(F)(F)F)c2)[C@H]1c1ccc(CO)cc1,1.68,1.18,-0.0223,0.168,0.563,2.07,-0.31 (inactive),0.693,0.607,1.54 (inactive)
C=CCOC(=O)[C@@H]1[C@H]2C(=O)O[C@H](c3ccccc3)[C@H](c3ccccc3)N2[C@H](c2ccc(OCCOC(=O)[C@H]3C[C@H]4C(=O)N[C@@H](CCCCNC(C)=O)C(=O)N4[C@H]3c3ccc(O)cc3)cc2)[C@@]12C(=O)Nc1ccc(I)cc12,-0.778,-0.796,-0.931,-0.989,0.572,-0.422,0.725 (inactive),-0.324,-0.99,0.213 (inactive)
CN1C(=O)C2C=CC(C(O)c3ccc(N(C)C)cc3)N(Nc3ccc([N+](=O)[O-])cc3[N+](=O)[O-])C2C1=O (stereo not given),1.09,-0.459,-0.0167,-0.126,-0.4,-0.672,-1.06 (inactive),0.0429,-0.0883,0.0697 (inactive)
CC(C)[Si](OCC[C@H]1O[C@]2(C(=O)N(Cc3ccccc3)c3ccccc32)[C@@H](C)[C@@H]1[Si](C)(C)O)(C(C)C)C(C)C,-0.287,1.13,0.35,-0.64,-1.31,0.444,0.578 (inactive),-0.82,-1.51,-1.46 (inactive)
CCOC(=O)C[C@H]1[C@H](OC(=O)c2ccccc2-c2ccccc2)[C@@H](NC(=O)C2CCCCC2)c2cc(OCCCO)ccc2N1C(=O)c1ccccc1,-0.675,1.22,-0.294,-0.402,-1.33,3.59,0.75 (inactive),-0.545,0.109,-0.0403 (inactive)
COCCOC(=O)N1C(=O)[C@@]2(c3cc(C#CCNC(N)=O)ccc31)[C@H](c1ccc(OCCO)cc1)N1[C@H](c3ccccc3)[C@H](c3ccccc3)OC(=O)[C@H]1[C@@H]2C(=O)N1CCCCCCC1,0.118,1.97,-0.164,-0.115,0.269,-0.411,-3.07 (inactive),-0.659,-1.11,0.643 (inactive)
C#CCNC(/C=C/c1ccccc1)CO (stereo not given),-0.165,-0.239,-0.624,-0.295,-0.987,-1.02,0.308 (inactive),0.38,-0.323,0.234 (inactive)
COCCCNC(=O)[C@@H]1c2ccccc2C(=O)N(CC23CC4CC(CC(C4)C2)C3)[C@H]1c1ccc(CO)cc1,0.0071,1.3,0.0729,-0.193,-0.996,1.12,-0.227 (inactive),0.0172,0.0814,0.729 (inactive)
CCN1C(C)=C(C(=O)OC)[C@@H](c2ccccc2)N2C(=O)[C@](O)(C(=O)OC)[C@@H](c3ccccc3)C(C(C)=O)=C12,0.158,2.15,-0.473,0.244,-0.918,1.35,0.982 (inactive),0.195,-0.14,-0.468 (inactive)
C=CCNC(=O)[C@H]1[C@@H]2C(=O)O[C@@H](c3ccccc3)[C@@H](c3ccccc3)N2[C@@H](c2ccc(O)cc2)[C@]12C(=O)Nc1ccc(C#CCNC(N)=O)cc12,0.294,0.57,-0.348,-0.778,-0.144,-0.0995,-0.0287 (inactive),0.424,0.716,0.999 (inactive)
O=[N+]([O-])c1ccc(C[n+]2ccc3ccc(O)cc3c2)o1,1.21,0.233,-0.489,0.216,0.705,-1.43,-0.157 (inactive),-0.158,0.648,-1.02 (inactive)
CCCC/C=C/[C@H]([C@@H](O)Cc1ccccc1)N(CC#Cc1ccccc1)Cc1ccccc1Br,1.44,-0.0982,0.632,0.558,0.0649,0.427,0.519 (inactive),-0.462,-0.435,2.84 (inactive)
CO[C@@H]1COC(=O)CC=C[C@H](C)COC(=O)[C@H](Cc2ccccc2)NC(=O)CC=C[C@H]1C,0.392,0.509,0.674,0.305,0.333,0.883,0.258 (inactive),-0.146,-0.597,-0.145 (inactive)
O=C1C2C=CC(C(O)C(c3ccccc3)c3ccccc3)N(Nc3ccc([N+](=O)[O-])cc3)C2C(=O)N1c1ccccc1 (stereo not given),-0.727,-0.97,0.585,-0.224,-0.986,0.581,-0.735 (inactive),0.213,-1.44,0.452 (inactive)

SMILES,z-score [1],z-score [2],z-score [3],z-score [4],z-score [5],z-score [6],z-score [7],z-score [8],z-score [9],z-score [10]
CO[C@H]1COC(=O)[C@H](C)COC(=O)[C@H](Cc2ccccc2)NC(=O)CC=C[C@H]1C,0.219,-0.0092,0.284,-0.0516,1.14,0.744,0.854 (inactive),0.433,0.213,-0.36 (inactive)
CO[C@H]1O[C@H](CO)[C@@H](OC(=O)Nc2ccccc2)[C@H](OC(=O)Nc2ccc3c(c2)OCO3)[C@@H]1OC(=O)Nc1ccc2c(c1)OCO2,0.307,0.85,0.17,-1.51,-0.735,-0.493,2.84 (inactive),0.105,0.327,-0.429 (inactive)
C[C@@H]1NC(=O)[C@H](Cc2ccccc2)NC(=O)[C@@]23C(=O)N[C@@H](Cc4ccccc4)C2[C@H](C)[C@@]2(C)O[C@H]2C3/C=C/C/C=C\CNC1=O (stereo not given in full),-0.0598,0.523,-0.706,0.0254,-1.65,-0.971,-0.206 (inactive),0.814,0.546,-0.207 (inactive)
C#C[C@H](O[Si](C#Cc1ccccc1)(C(C)C)C(C)C)c1ccccc1,-1.62,-0.653,-1.47,-2.94,-1.91,-2.74,-0.448 (inactive),-0.154,-1.48,-0.912 (inactive)
CCc1cccc(NC(=O)O[C@H]2[C@H](OC(=O)Nc3ccccc3)[C@@H](OC(=O)Nc3ccccc3)[C@@H](OC)O[C@@H]2CO)c1,-2.42,1.1,-4.04,-3.01,-4.29,-0.501,0.963 (inactive),-1.21,-1.53,-4.14 (inactive)
C=C[C@H](OC)[C@@H](OC(=O)Nc1ccc(SC)cc1)c1ccc(OC)c(O)c1,1.73,0.182,0.907,0.898,0.524,0.163,1.15 (inactive),0.412,0.761,0.595 (inactive)
C=CCNC(=O)[C@@H]1[C@H]2C(=O)O[C@H](c3ccccc3)[C@H](c3ccccc3)N2[C@H](c2ccc(OCCO)cc2)[C@@]12C(=O)N(C(=O)OCCOC)c1ccc(C#CC3(O)CCCCCC3)cc12,0.0803,3.14,-1.53,-1.07,-1.16,-1.43,0.738 (inactive),-0.814,-1.05,0.338 (inactive)
COCCOC(=O)N1C(=O)[C@@]2(c3cc(C#CCCO)ccc31)[C@H](c1ccc(OCCO)cc1)N1[C@H](c3ccccc3)[C@H](c3ccccc3)OC(=O)[C@H]1[C@@H]2C(=O)NC[C@H](O)c1ccccc1,0.0831,1.33,-0.796,0.0067,-1.06,-0.0377,0.357 (inactive),0.0686,-0.709,0.703 (inactive)
CC(C)(C)OC(=O)CC[C@@]1(C(=O)NCc2ccccc2)N=C(c2ccc(OCCCO)cc2)O[C@@H]1c1ccccc1,-0.595,1.16,-0.907,-2.37,-3.23,1.9,4.19 (inactive),-0.791,-0.552,-2.88 (inactive)
CCCC=C(CCC)[C@@H](NC(=O)c1ccccc1)c1ccccc1,-0.956,-0.551,0.46,-0.0621,-0.246,-3.04,0.177 (inactive),-0.017,-1.49,0.215 (inactive)
CC(C)[Si](OCCCNS(=O)(=O)c1ccc(Br)cc1)(C(C)C)C(C)C,0.0609,0.279,-2.5,-3.23,-4.09,-3.5,2.29 (inactive),-0.218,0.727,-0.116 (inactive)
C/C(=N\O)C(=O)NCCCCCNC(=O)OCc1ccccc1,1.3,0.895,0.206,0.476,0.239,1.09,0.334 (inactive),-0.561,1.24,0.707 (inactive)
COc1cc(Cc2cc3c(c(CCc4ccccc4)n2)[Si](C(C)C)(C(C)C)OC3)cc(OC)c1OC,0.557,-1.22,-0.202,-2.17,-4.13,0.756,-0.411 (inactive),-0.799,-0.234,2.12 (inactive)
O=C(NCc1ccccc1)[C@@]1(CCS(=O)(=O)c2ccccc2)COC(c2ccc(OCCCO)cc2)=N1,1.29,0.897,-0.0721,-2.26,-0.256,1.61,1.11 (inactive),-0.263,-0.944,-0.335 (inactive)
CO[C@@H]1COC(=O)[C@H](COCc2ccccc2)NC(=O)CC=C[C@@H](C)[C@H](OC)COC(=O)[C@H](COCc2ccccc2)NC(=O)CC=C[C@H]1C,0.404,0.67,-0.0841,0.0234,0.711,0.849,1 (inactive),0.525,0.178,0.296 (inactive)
C=CCNC(=O)[C@H]1[C@@H]2C(=O)O[C@@H](c3ccccc3)[C@@H](c3ccccc3)N2[C@@H](c2ccccc2OCCO)[C@]12C(=O)N(C(=O)OCCOC)c1ccc(C#CCC(C(=O)OC)C(=O)OC)cc12,0.208,2.2,0.128,-2.95,-3.66,0.348,1.54 (inactive),-1.02,-1.35,-0.131 (inactive)

# From PubChem BioAssay
